In PubChem BioAssay AID1159580 (chemical genetic matrix, 2015):
Out of some 5,500 compounds screened, about 2,000 (36%) were called active. Roughly 18% stayed inconclusive and do not appear here. Rule as the data show it: active = normalized growth mostly below about 0.91 (no sharp cut-off); inconclusive = no clear call, values can overlap the other calls; inactive = mostly above about 0.92. This is one part of the list.

Assay: chemical genetic growth profiling, strain panel (AID 1159580);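 also: tested at 20 µM; growth read once vehicle control cultures reached saturation at 30 °C; 1 = growth at the plate median or of vehicle wells; lower values mean less growth of the strain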
Conditions: growth OD

Measured: normalized growth

CC[C@H]1OC(=O)[C@H](C)[C@@H](O[C@H]2C[C@@](C)(OC)[C@@H](O)[C@H](C)O2)[C@H](C)[C@@H](O[C@@H]2O[C@H](C)C[C@H](N(C)C)[C@H]2O)[C@](C)(OC)C[C@@H](C)C(=O)[C@H](C)[C@@H](O)[C@]1(C)O
inactive: S. cerevisiae deletion strains, locus YAL013W, strain DEP1, hits give low values 0.992 | S. cerevisiae deletion strains, locus YBR021W, strain FUR4, hits give low values 1.01 | S. cerevisiae deletion strains, locus YBR229C, strain ROT2, hits give low values 0.989 | S. cerevisiae deletion strains, locus YCL029C, strain bik1, hits give low values 0.994 | S. cerevisiae deletion strains, locus YDL035C, strain GPR1, hits give low values 0.977 | S. cerevisiae deletion strains, locus YDL074C, strain BRE1, hits give low values 0.949 | S. cerevisiae deletion strains, locus YDL101C, strain DUN1, hits give low values 0.992 | S. cerevisiae deletion strains, locus YDL134C, strain PPH21, hits give low values 0.989 | S. cerevisiae deletion strains, locus YDL185W, strain tfp1, hits give low values 0.994 | S. cerevisiae deletion strains, locus YDL192W, strain arf1, hits give low values 0.966 | S. cerevisiae deletion strains, locus YDR101C, strain arx1, hits give low values 0.973 | S. cerevisiae deletion strains, locus YDR150W, strain NUM1, hits give low values 0.987 | S. cerevisiae deletion strains, locus YDR162C, strain NBP2, hits give low values 0.974 | S. cerevisiae deletion strains, locus YDR318W, strain mcm21, hits give low values 0.986 | S. cerevisiae deletion strains, locus YDR388W, hits give low values 0.986 | S. cerevisiae deletion strains, locus YDR502C, strain sam2, hits give low values 0.99 | S. cerevisiae deletion strains, locus YEL061C, strain CIN8, hits give low values 0.985 | S. cerevisiae deletion strains, locus YER110C, hits give low values 1.04 | S. cerevisiae deletion strains, locus YER155C, strain BEM2, hits give low values 0.987 | S. cerevisiae deletion strains, locus YER167W, strain BCK2, hits give low values 0.986 | S. cerevisiae deletion strains, locus YGL078C, strain dbp3, hits give low values 1.01 | S. cerevisiae deletion strains, locus YGL086W, strain mad1, hits give low values 0.969 | S. cerevisiae deletion strains, locus YGL248W, strain PDE1, hits give low values 0.986 | S. cerevisiae deletion strains, locus YGR078C, strain PAC10, hits give low values 0.991 | S. cerevisiae deletion strains, locus YGR135W, strain pre9, hits give low values 0.989 | S. cerevisiae deletion strains, locus YGR229C, strain SMI1, hits give low values 0.963 | S. cerevisiae deletion strains, locus YGR252W, strain gcn5, hits give low values 0.932 | S. cerevisiae deletion strains, locus YHR030C, strain SLT2, hits give low values 0.986 | S. cerevisiae deletion strains, locus YHR079C, strain IRE1 (second series), hits give low values 0.983 | S. cerevisiae deletion strains, locus YHR094C, strain hxt1, hits give low values 0.982 | S. cerevisiae deletion strains, locus YHR129C, strain ARP1, hits give low values 0.981 | S. cerevisiae deletion strains, locus YHR200W, strain rpn10, hits give low values 0.98 | S. cerevisiae deletion strains, locus YIL066C, strain RNR3, hits give low values 0.985 | S. cerevisiae deletion strains, locus YIL073C, strain SPO22, hits give low values 0.985 | S. cerevisiae deletion strains, locus YIL125W, strain kgd1, hits give low values 1.01 | S. cerevisiae deletion strains, locus YIR030C, strain dcg1, hits give low values 0.999 | S. cerevisiae deletion strains, locus YJL095W, strain BCK1, hits give low values 0.971 | S. cerevisiae deletion strains, locus YJL134W, strain LCB3, hits give low values 0.989 | S. cerevisiae deletion strains, locus YJL168C, strain set2, hits give low values 0.978 | S. cerevisiae deletion strains, locus YJL187C, strain SWE1 (second series), hits give low values 0.989 | S. cerevisiae deletion strains, locus YJR043C, strain POL32, hits give low values 0.958 | S. cerevisiae deletion strains, locus YJR075W, strain HOC1, hits give low values 0.954 | S. cerevisiae deletion strains, locus YKL009W, strain mrt4, hits give low values 0.997 | S. cerevisiae deletion strains, locus YKL068W, hits give low values 0.982 | S. cerevisiae deletion strains, locus YKL085W, strain MDH1 (second series), hits give low values 0.978 | S. cerevisiae deletion strains, locus YKL085W, strain MDH1, hits give low values 0.978 | S. cerevisiae deletion strains, locus YKL190W, strain CNB1, hits give low values 0.967 | S. cerevisiae deletion strains, locus YKR001C, strain vps1, hits give low values 0.999 | S. cerevisiae deletion strains, locus YLR039C, strain RIC1, hits give low values 0.979 | S. cerevisiae deletion strains, locus YLR058C, strain SHM2, hits give low values 0.987 | S. cerevisiae deletion strains, locus YLR102C, strain apc9, hits give low values 0.997 | S. cerevisiae deletion strains, locus YLR262C, strain YPT6, hits give low values 1.03 | S. cerevisiae deletion strains, locus YLR268W, strain sec22, hits give low values 0.987 | S. cerevisiae deletion strains, locus YLR330W, strain CHS5, hits give low values 0.992 | S. cerevisiae deletion strains, locus YLR342W, strain FKS1 (second series), hits give low values 0.956 | S. cerevisiae deletion strains, locus YLR371W, strain rom2, hits give low values 0.967 | S. cerevisiae deletion strains, locus YLR418C, strain cdc73, hits give low values 0.916 | S. cerevisiae deletion strains, locus YML016C, strain PPZ1, hits give low values 0.986 | S. cerevisiae deletion strains, locus YML032C, strain rad52, hits give low values 0.971 | S. cerevisiae deletion strains, locus YML124C, strain tub3, hits give low values 0.983 | S. cerevisiae deletion strains, locus YMR078C, strain ctf18, hits give low values 1 | S. cerevisiae deletion strains, locus YMR223W, strain ubp8, hits give low values 0.998 | S. cerevisiae deletion strains, locus YMR263W, strain SAP30, hits give low values 0.987 | S. cerevisiae deletion strains, locus YMR307W, strain GAS1, hits give low values 0.789 | S. cerevisiae deletion strains, locus YNL067W, strain RPL9B, hits give low values 0.983 | S. cerevisiae deletion strains, locus YNL128W, strain TEP1, hits give low values 0.979 | S. cerevisiae deletion strains, locus YNL153C, strain GIM3, hits give low values 0.983 | S. cerevisiae deletion strains, locus YNL233W, strain BNI4, hits give low values 0.982 | S. cerevisiae deletion strains, locus YNL250W, strain rad50, hits give low values 1 | S. cerevisiae deletion strains, locus YNL271C, strain bni1, hits give low values 1.01 | S. cerevisiae deletion strains, locus YNL298W, strain CLA4, hits give low values 1.02 | S. cerevisiae deletion strains, locus YNL307C, strain MCK1, hits give low values 1 | S. cerevisiae deletion strains, locus YNL322C, strain KRE1, hits give low values 0.987 | S. cerevisiae deletion strains, locus YNR052C, strain pop2, hits give low values 0.937 | S. cerevisiae deletion strains, locus YOL006C, strain TOP1, hits give low values 0.757 | S. cerevisiae deletion strains, locus YOL012C, strain htz1 0.325 | S. cerevisiae deletion strains, locus YOL147C, strain pex11, hits give low values 0.993 | S. cerevisiae deletion strains, locus YOR061W, strain CKA2, hits give low values 0.987 | S. cerevisiae deletion strains, locus YOR069W, strain VPS5, hits give low values 0.98 | S. cerevisiae deletion strains, locus YOR136W, strain idh2, hits give low values 1.01 | S. cerevisiae deletion strains, locus YOR144C, strain elg1, hits give low values 0.973 | S. cerevisiae deletion strains, locus YOR184W, strain ser1, hits give low values 0.991 | S. cerevisiae deletion strains, locus YOR316C, strain cot1, hits give low values 0.986 | S. cerevisiae deletion strains, locus YPL055C, strain LGE1, hits give low values 0.962 | S. cerevisiae deletion strains, locus YPL241C, strain CIN2, hits give low values 0.976 | S. cerevisiae deletion strains, locus YPR119W, strain clb2, hits give low values 0.975 | S. cerevisiae deletion strains, locus YPR141C, strain kar3, hits give low values 1.01 | S. cerevisiae deletion strains, locus YPR163C, strain tif3, hits give low values 0.955 | S. cerevisiae deletion strains, locus YPR167C, strain met16, hits give low values 0.996 | S. cerevisiae deletion strains, strain wtn01, hits give low values 0.964 | S. cerevisiae strains, strain wild type, hits give low values 0.982
